# Data from article PMC12701074.
# Tests used:
# Assay in all cases: cross-linking mass spectrometry
# [1] = target: PPIA (UniProt P62937); settings: in cells
# [2] = target: SERBP1 (UniProt Q8NC51); settings: in cells
# [3] = target: YWHAE (UniProt P62258); settings: SBAP, in cells
# [4] = target: YWHAZ (UniProt P63104); settings: SBAP, in cells
# [5] = target: VIM (UniProt P08670); settings: in cells
# [6] = target: RPA3 (UniProt P35244); settings: SIA, in cells
# [7] = target: NDUFS3 (UniProt O75489); settings: SIAB, in cells
# [8] = target: RANGAP1 (UniProt P46060); settings: SIAB, in cells
# [9] = target: NR2E1 (UniProt Q9Y466); settings: SBAP, in cells
# [10] = target: PSMC3 (UniProt P17980); settings: SIAB, in cells
# [11] = target: PKM (UniProt P14618); settings: SBAP, in cells
# [12] = target: PDE12 (UniProt Q6L8Q7); settings: SIA, in cells
# [13] = target: PHF5A (UniProt Q7RTV0); settings: SIA, in cells
# [14] = target: RFC3 (UniProt P40938); settings: SIAB, in cells
# [15] = target: PGK2 (UniProt P07205); settings: SIA, in cells
# [16] = target: RPL14 (UniProt P50914); settings: SIA, in cells
# [17] = target: RPS11 (UniProt P62280); settings: SIA, in cells
# [18] = target: RPS3A (UniProt P61247); settings: SIA, in cells
# [19] = target: RPS6 (UniProt P62753); settings: SIA, in cells
# [20] = target: RPL18A (UniProt Q02543); settings: SBAP, in cells
# [21] = target: RPL24 (UniProt P83731); settings: SIA, in cells
# [22] = target: RPS16 (UniProt P62249); settings: SIA, in cells
# [23] = target: RPL32 (UniProt P62910); settings: SBAP, in cells
# [24] = target: RPL36 (UniProt Q9Y3U8); settings: SBAP;SIA, in cells
# [25] = target: RPL7A (UniProt P62424); settings: SIA, in cells
# [26] = target: RPS15A (UniProt P62244); settings: SIA, in cells
# [27] = target: RPS2 (UniProt P15880); settings: SIA, in cells
# [28] = target: RPS8 (UniProt P62241); settings: SIA, in cells
# [29] = target: RRP1B (UniProt Q14684); settings: SIA, in cells
# [30] = target: RTRAF (UniProt Q9Y224); settings: SIAB, in cells
# [31] = target: SF3A3 (UniProt Q12874); settings: SIAB, in cells
# [32] = target: SF3B5 (UniProt Q9BWJ5); settings: in cells
# Sequence of SF3B5 (Q9BWJ5 whole entry): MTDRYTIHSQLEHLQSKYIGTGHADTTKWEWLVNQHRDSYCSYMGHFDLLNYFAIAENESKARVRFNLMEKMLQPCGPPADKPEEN
# [33] = target: SFSWAP (UniProt Q12872); settings: SBAP, in cells
# [34] = target: TRRAP (UniProt Q9Y4A5); settings: in cells
# [35] = target: SLC25A22 (UniProt Q9H936); settings: SIAB, in cells
# [36] = target: SNRPD2 (UniProt P62316); settings: SBAP;SIAB, in cells
# [37] = target: SNRPD3 (UniProt P62318); settings: SIA, in cells
# [38] = target: SNX6 (UniProt Q9UNH7); settings: SIA, in cells
# [39] = target: SPTBN1 (UniProt Q01082); settings: SIA, in cells
# [40] = target: SRP68 (UniProt Q9UHB9); settings: SBAP, in cells
# [41] = target: SRSF7 (UniProt Q16629); settings: SIA, in cells
# [42] = target: STK11IP (UniProt Q8N1F8); settings: SIA, in cells
# [43] = target: SYNE2 (UniProt Q8WXH0); settings: SIAB, in cells
# [44] = target: TMPO (UniProt P42167); settings: SIAB, in cells
# [45] = target: TPI1 (UniProt P60174); settings: SIA, in cells
# [46] = target: TSNAX (UniProt Q99598); settings: SIA, in cells
# [47] = target: UBE2K (UniProt P61086); settings: SIAB, in cells
# [48] = target: USP7 (UniProt Q93009); settings: SIA, in cells
# [49] = target: VDAC2 (UniProt P45880); settings: SBAP;SIAB, in cells
# [50] = target: XRCC5 (UniProt P13010); settings: in cells
# Sequence of VIM (P08670 whole entry): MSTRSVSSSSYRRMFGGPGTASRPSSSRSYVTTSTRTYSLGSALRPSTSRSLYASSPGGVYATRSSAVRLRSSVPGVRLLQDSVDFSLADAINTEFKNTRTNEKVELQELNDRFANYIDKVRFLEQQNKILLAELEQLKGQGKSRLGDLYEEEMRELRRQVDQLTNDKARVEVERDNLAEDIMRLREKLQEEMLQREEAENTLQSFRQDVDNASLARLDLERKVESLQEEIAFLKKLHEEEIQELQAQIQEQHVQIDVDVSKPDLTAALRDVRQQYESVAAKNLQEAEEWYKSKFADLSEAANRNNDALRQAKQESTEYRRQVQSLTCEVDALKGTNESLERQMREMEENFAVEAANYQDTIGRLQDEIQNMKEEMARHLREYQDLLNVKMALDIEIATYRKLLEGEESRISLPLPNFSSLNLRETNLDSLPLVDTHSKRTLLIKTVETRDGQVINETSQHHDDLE
# Sequence of NEFM, P07197 (P07197 whole entry): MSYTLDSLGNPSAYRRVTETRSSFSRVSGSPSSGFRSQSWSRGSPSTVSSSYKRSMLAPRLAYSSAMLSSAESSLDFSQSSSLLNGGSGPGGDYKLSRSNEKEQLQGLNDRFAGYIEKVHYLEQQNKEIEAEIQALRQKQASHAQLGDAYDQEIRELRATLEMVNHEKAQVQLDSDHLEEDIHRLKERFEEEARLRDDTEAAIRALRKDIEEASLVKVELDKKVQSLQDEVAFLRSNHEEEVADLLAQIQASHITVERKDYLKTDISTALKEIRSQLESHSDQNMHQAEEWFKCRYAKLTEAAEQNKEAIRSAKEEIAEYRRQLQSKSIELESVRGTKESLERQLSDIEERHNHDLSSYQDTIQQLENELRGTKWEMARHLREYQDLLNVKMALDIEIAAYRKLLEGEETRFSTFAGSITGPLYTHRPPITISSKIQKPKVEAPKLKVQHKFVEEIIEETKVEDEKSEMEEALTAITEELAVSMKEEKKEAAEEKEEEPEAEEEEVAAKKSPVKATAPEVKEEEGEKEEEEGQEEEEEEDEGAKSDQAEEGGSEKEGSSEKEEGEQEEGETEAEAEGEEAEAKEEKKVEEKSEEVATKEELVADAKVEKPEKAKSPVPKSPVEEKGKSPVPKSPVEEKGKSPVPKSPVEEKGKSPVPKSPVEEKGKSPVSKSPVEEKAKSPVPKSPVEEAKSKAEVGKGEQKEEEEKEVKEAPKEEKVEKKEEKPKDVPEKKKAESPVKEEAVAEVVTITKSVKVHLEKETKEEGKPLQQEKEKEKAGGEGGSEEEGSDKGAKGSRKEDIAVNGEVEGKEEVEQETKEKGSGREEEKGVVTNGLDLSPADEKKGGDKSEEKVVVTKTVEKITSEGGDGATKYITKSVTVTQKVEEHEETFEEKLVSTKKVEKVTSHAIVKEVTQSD
# Sequence of PPIA (P62937 whole entry): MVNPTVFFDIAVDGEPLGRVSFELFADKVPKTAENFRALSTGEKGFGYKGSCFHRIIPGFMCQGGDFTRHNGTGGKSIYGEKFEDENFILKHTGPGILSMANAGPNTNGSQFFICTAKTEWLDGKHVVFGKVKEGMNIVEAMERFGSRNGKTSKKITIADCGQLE
# Sequence of YWHAQ, P27348 (P27348 whole entry): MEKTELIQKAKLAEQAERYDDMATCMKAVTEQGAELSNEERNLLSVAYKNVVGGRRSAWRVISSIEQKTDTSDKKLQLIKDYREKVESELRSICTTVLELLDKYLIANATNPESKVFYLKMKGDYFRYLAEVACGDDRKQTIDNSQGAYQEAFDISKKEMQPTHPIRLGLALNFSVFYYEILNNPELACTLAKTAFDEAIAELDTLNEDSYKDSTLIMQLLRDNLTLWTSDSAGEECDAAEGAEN
# Sequence of XRCC6, P12956 (P12956 whole entry): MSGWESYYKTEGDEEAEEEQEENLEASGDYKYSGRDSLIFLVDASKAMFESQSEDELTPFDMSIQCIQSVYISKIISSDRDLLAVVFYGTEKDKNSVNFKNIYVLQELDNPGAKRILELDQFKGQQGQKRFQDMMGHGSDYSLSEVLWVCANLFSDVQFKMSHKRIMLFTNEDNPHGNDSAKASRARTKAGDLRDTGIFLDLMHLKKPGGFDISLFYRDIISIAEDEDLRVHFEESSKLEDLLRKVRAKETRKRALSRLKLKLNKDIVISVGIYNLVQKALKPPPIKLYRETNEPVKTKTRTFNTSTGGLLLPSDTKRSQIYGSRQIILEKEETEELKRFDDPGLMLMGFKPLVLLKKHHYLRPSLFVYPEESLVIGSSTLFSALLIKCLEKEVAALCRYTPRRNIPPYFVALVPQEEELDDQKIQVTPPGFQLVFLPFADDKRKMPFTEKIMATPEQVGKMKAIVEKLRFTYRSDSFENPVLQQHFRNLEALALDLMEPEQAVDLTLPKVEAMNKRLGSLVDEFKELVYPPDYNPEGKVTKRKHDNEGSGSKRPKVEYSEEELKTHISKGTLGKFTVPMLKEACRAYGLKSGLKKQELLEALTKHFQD
# Sequence of FASN, P49327 (P49327 whole entry): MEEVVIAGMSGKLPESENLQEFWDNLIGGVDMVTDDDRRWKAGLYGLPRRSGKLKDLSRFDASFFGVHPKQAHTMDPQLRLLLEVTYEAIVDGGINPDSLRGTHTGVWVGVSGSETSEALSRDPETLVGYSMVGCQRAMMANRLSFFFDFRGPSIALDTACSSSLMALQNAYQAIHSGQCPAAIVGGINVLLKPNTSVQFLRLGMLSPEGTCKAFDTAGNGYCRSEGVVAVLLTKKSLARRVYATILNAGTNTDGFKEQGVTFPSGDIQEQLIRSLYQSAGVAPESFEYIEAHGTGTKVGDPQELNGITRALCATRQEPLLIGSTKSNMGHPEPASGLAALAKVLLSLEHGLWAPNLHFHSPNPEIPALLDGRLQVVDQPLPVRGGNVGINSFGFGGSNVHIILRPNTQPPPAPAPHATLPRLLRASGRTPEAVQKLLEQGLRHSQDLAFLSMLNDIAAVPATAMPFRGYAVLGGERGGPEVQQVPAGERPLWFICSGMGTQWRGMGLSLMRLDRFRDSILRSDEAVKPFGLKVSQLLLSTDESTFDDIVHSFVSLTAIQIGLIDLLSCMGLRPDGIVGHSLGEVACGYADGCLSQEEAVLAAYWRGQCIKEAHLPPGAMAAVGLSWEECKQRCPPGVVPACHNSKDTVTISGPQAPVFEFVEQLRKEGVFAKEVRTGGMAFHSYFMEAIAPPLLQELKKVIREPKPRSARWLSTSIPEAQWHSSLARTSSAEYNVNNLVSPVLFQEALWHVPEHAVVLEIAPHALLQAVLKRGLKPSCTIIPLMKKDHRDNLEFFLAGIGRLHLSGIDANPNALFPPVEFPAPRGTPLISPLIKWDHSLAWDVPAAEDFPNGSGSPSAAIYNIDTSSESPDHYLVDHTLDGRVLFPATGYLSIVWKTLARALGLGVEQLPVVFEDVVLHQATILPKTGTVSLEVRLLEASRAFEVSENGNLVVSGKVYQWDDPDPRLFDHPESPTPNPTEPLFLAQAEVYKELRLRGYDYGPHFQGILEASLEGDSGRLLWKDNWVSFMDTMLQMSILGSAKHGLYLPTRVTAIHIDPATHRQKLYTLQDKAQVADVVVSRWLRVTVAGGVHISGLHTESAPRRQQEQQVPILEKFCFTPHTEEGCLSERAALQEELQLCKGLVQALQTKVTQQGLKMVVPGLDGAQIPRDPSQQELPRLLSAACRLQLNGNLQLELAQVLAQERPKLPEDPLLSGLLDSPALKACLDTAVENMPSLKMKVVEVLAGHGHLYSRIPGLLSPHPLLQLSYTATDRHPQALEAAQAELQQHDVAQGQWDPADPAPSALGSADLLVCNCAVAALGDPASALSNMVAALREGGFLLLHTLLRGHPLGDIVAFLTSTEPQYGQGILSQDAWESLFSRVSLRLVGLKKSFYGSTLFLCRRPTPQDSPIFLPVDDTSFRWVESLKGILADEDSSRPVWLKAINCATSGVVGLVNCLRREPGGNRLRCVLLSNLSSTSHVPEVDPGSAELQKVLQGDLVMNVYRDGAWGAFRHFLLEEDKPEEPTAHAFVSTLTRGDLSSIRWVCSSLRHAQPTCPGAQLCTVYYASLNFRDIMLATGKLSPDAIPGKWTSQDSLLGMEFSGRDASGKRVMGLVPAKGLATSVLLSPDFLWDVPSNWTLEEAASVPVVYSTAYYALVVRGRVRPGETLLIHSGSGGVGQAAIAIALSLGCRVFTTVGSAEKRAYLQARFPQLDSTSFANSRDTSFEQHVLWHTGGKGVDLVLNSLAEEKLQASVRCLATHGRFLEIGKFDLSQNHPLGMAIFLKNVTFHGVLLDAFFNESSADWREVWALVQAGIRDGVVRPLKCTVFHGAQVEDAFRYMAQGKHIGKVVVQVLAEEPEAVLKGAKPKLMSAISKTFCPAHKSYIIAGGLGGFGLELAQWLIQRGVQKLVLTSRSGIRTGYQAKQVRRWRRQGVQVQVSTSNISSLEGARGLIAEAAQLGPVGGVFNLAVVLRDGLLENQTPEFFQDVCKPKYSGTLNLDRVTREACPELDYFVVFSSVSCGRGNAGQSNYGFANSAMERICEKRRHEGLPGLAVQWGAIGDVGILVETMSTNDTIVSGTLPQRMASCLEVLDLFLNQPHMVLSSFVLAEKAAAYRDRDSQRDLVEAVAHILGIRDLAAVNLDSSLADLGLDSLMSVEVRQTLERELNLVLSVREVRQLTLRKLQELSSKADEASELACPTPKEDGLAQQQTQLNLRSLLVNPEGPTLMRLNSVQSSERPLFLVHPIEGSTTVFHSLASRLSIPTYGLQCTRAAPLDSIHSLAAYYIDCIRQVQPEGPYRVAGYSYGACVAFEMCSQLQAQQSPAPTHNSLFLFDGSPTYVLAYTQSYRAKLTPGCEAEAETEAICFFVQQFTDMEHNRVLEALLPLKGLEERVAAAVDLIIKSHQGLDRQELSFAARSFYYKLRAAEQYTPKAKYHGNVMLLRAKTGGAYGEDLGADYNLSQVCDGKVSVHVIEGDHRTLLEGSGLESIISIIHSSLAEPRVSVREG
substance,measurement,setting,value
"YWHAQ, P27348",cross-linked residues,[1]; SIAB,C134 - K76
same,cross-linked residues,[2]; SBAP;SIAB,C134 - K321
same,cross-linked residues,[3],C25 - K69
same,cross-linked residues,[4],K49 - C94
"NEFM, P07197",cross-linked residues,[1]; SIA,K223 - C115
same,cross-linked residues,[5]; SBAP;SIA;SIAB,K223 - C328
same,cross-linked residues,[5]; SIA,K208 - C328
same,cross-linked residues,[5]; SIA;SIAB,K53 - C328
"RPA1, P27694",cross-linked residues,[6],C323 - K33
"NDUFA2, O43678",cross-linked residues,[7],C24 - K259
"ZNF8, P17098",cross-linked residues,[8],K522 - C169
"YWHAG, P61981",cross-linked residues,[9],C112 - K53
"PSMD9, O00233",cross-linked residues,[10],C59 - K300
"AP3B1, O00203",cross-linked residues,[11],K386 - C49
"GTF2E1, P29083",cross-linked residues,[1]; SIA,K53 - C115
"PPP2R5D, Q14738",cross-linked residues,[12],K589 - C119
"SF3B1, O75533",cross-linked residues,[13],K554 - C49
"RFC4, P35249",cross-linked residues,[14],K255 - C32
"PGK1, P00558",cross-linked residues,[15],C108 - K30
"H1-3, P16402",cross-linked residues,[16],K169 - C42
same,cross-linked residues,[17],K194 - C116
same,cross-linked residues,[18],K141 - C96
same,cross-linked residues,[19],K169 - C12
"APAF1, O14727",cross-linked residues,[20],K680 - C109
"NCL, P19338",cross-linked residues,[21],K220 - C36
same,cross-linked residues,[22],K116 - C25
"ABCB1, P08183",cross-linked residues,[23],K285 - C96
"SERBP1, Q8NC51",cross-linked residues,[24],C11 - K35
"LRP5, O75197",cross-linked residues,[25],C1343 - K217
"PSMD3, O43242",cross-linked residues,[26],K315 - C30
same,cross-linked residues,[27],K315 - C182
"AIFM1, O95831",cross-linked residues,[22],K13 - C25
"GPI, P06744",cross-linked residues,[27],K128 - C182
"NVL, O15381",cross-linked residues,[28],C448 - K157
"NPM1, P06748",cross-linked residues,[29],K32 - C583
"FAM98A, Q8NCA5",cross-linked residues,[30],K248 - C19
"INF2, Q27J81",cross-linked residues,[2]; SIA,C650 - K52
"SNRPA1, P09661",cross-linked residues,[31],K221 - C145
"PHF5A, Q7RTV0",cross-linked residues,[32]; SBAP;SIA,C85 - K17
same,cross-linked residues,[32]; SIA,C11 - K17
"FASN, P49327",cross-linked residues,[33],C1881 - K654
same,cross-linked residues,[34]; SIA,C2468 - K3285
"SLC25A5, P05141",cross-linked residues,[35],K147 - C52
"SNRNP70, P08621",cross-linked residues,[36],C39 - K88
"RPL14, P50914",cross-linked residues,[37],K209 - C20
"SNX2, O60749",cross-linked residues,[38],K487 - C264
"ADD1, P35611",cross-linked residues,[39],C525 - K227
"SRP72, O76094",cross-linked residues,[40],K504 - C525
"SRSF1, Q07955",cross-linked residues,[41],C148 - K24
"S100A11, P31949",cross-linked residues,[42],K36 - C827
"PYGB, P11216",cross-linked residues,[43],K622 - C3664
"LMNA, P02545",cross-linked residues,[44],K201 - C363
"UTP20, O75691",cross-linked residues,[45],K2042 - C127
"HMGB2, P26583",cross-linked residues,[34]; SBAP,K147 - C1727
"TSN, Q15631",cross-linked residues,[46],C225 - K27
"UBA1, P22314",cross-linked residues,[47],C1040 - K18
"GMPS, P49915",cross-linked residues,[48],K478 - C315
"VDAC1, P21796",cross-linked residues,[49],K197 - C47
"NEFL, P07196",cross-linked residues,[5]; SIA;SIAB,K267 - C328
same,cross-linked residues,[5]; SIAB,K224 - C328
"XRCC6, P12956",cross-linked residues,[50]; SBAP,K331 - C296
same,cross-linked residues,[50]; SBAP;SIA,K287 - C296
"YWHAE, P62258",cross-linked residues,[4],K69 - C25
